# In PubChem BioAssay (NCI):
# Compounds without any hit were thinned out: in the full panel of roughly 83,000, 20% have a hit.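 Treatment: one concentration, 48 hours, 96-well format. Scoring: percent growth, with anything below 10 considered active.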 A number with no mark means an inactive call. Active and inactive are the calls of the source.
# How the values were obtained:
# Assay in all cases: NCI-60 one-dose screen, 48 h (100 = growth as untreated, 0 = no growth, -100 = all killed)
# Settings in all cases: 10 µM unless noted
# NCI-H23 lung = test system: NCI-H23 lung
# NCI-H226 lung = test system: NCI-H226 lung
# NCI-H322M lung = test system: NCI-H322M lung
# HOP-62 NSCLC = test system: HOP-62 NSCLC
# NCI-H460 lung = test system: NCI-H460 lung
# HOP-92 NSCLC = test system: HOP-92 NSCLC
# NCI-H522 lung = test system: NCI-H522 lung
# A549/ATCC NSCLC = test system: A549/ATCC NSCLC
# 786-0 renal = test system: 786-0 renal
# COLO 205 colon = test system: COLO 205 colon
Structure (SMILES),growth (NCI-H23 lung),growth (NCI-H226 lung),growth (NCI-H322M lung),growth (HOP-62 NSCLC),growth (NCI-H460 lung),growth (HOP-92 NSCLC),growth (NCI-H522 lung),growth (A549/ATCC NSCLC),growth (786-0 renal),growth (COLO 205 colon)
CCCCOc1ccc(NC(=O)n2nc(NC(C)=O)c3cc(NC(C)=O)ccc32)cc1,101%,99%,99.4%,108%,102%,93%,91.7%,102%,93.2%,121%
O=C(O)c1c([N+](=O)[O-])cnc2ccccc12,91.5%,91.8%,96.6%,90.6%,106%,131%,100%,102%,105%,121%
CCOC(=O)c1c2c(n3ccc(NC(=O)CCN4CCCCC4)cc13)C(=O)c1ncccc1C2=O,-55.2% (active),73.8%,-77.4% (active),-74.5% (active),-35.9% (active),78.5%,5.07% (active),-70.1% (active),19.4%,-71.8% (active)
C=C1CCC2C3(C)COC(c4ccc(OC)cc4Br)OC3CCC2(C)C1/C=C/C1=CCOC1=O (stereo not given),52.7%,63.1%,97.6%,97.3%,65%,84.8%,63.8%,58.2%,77.6%,118%
COc1ccc(C2CC(=O)Nc3c2c(C)nn3-c2nc3ccccc3[nH]2)cc1 (stereo not given),99.1%,101%,53.9%,116%,20.8%,89.1%,98.2%,97.4%,106%,129%
Nc1c(C(=O)Nc2ccccc2Cl)sc2nc3c(cc12)CCCCCC3,72.4%,31%,49.2%,27%,30.8%,39.4%,58%,29%,-55.3% (active),33.8%
CC#CC#Cc1cccc(=O)o1,40.4%,74.4%,50.3%,110%,83.5%,35.3%,59.2%,104%,83.5%,46.8%
CCCCCCCCOC(=O)CC[C@@H](C)[C@H]1CC[C@H]2[C@@H]3[C@H](OC(=O)CCN)C[C@@H]4C[C@H](OC(=O)CCN)CC[C@]4(C)[C@H]3C[C@H](OC(=O)CCN)[C@]12C,90.3%,89.8%,71.4%,37.7%,73.7%,40.7%,10.8%,81.3%,99.1%,66.4%
C[C@@H]1CC[C@@H]2[C@@H]1[C@H](OC(=O)/C=C/c1ccccc1)[C@]1(c3ccccc3)C[C@@H](OC(=O)CO)[C@@]2(C)O1,102%,88.8%,88%,101%,92%,78.8%,88.5%,80.2%,98%,107%
CCOC(=O)c1ccc2c(c1)nc(/C=C/c1ccc(Cl)cc1)n2-c1cc(C(C)(C)C)[nH]n1,77.6%,44.5%,48.7%,43.1%,59%,48.2%,52.2%,32.8%,42.7%,62.5%
COc1ccccc1-c1ccc2c(N)c(C(=O)c3ccc4c(c3)OCO4)sc2n1,82.1%,96.7%,94.7%,73.3%,60.2%,67.8%,18.6%,46.1%,86%,89.1%
O=C(/C=C\c1ccc2ccccc2n1)c1cc(Cl)ccc1O,63.2%,58.7%,86.1%,97.8%,78.9%,52.3%,94.8%,104%,75.4%,115%
COc1ccc2c(c1)C(=O)/C(=C/c1cccc(OCC(=O)Nc3nc4c(s3)CCCC4)c1)O2,-48.9% (active),101%,82.5%,99.3%,71.3%,-74.8% (active),-50.3% (active),54.6%,63.3%,-3.43% (active)
Cc1cc(N/N=C/c2nc(-c3ccc(Cl)cc3)oc2C)c2cc(Cl)ccc2n1,111%,98.4%,79.1%,103%,-62.5% (active),69.5%,-1.87% (active),21.9%,-39.8% (active),83.7%
O=C1C2CC=CCC2C(=O)N1CNc1ccc(Cl)cc1 (stereo not given),94.2%,90.5%,92.2%,86.4%,107%,62.9%,74.7%,93.6%,89.4%,115%
O=C(/C=C/c1ccc(Cl)cc1)/C=C/c1cc2ccccc2[nH]c1=O,68%,93.5%,105%,39.4%,94.4%,92.5%,46.4%,46.5%,88.5%,40.8%
CS(=O)CCCCCN=C=S (stereo not given),4.24% (active),-8.26% (active),1.21% (active),-7.49% (active),0.781% (active),19.5%,-25.4% (active),-0.774% (active),9.82% (active),-51.6% (active)
CC(C)Oc1nc2c(c(=O)n(C)c(=O)n2C)n1C,96%,97.1%,94.4%,92.5%,105%,102%,80.9%,84.7%,104%,102%
C[C@@H]1CC[C@@H]2[C@@H]1[C@H](OC(=O)/C=C/c1ccccc1)[C@]1(C3CCCCC3)C[C@@H](OC(=O)CO)[C@@]2(C)O1,81.9%,68.2%,92.9%,86%,68.3%,55.3%,65.9%,53.1%,73.2%,80.6%
O=C1CC(c2nc3ccccc3s2)CN1C1CCCCC1 (stereo not given),90.4%,94.6%,91.2%,93.2%,105%,84.9%,92.7%,98.9%,109%,101%
COc1cc2cc(COc3nccc(-c4ccc(Cl)cc4)n3)c(=O)[nH]c2cc1OC,88.5%,89.1%,79.6%,88.2%,86.2%,69.9%,108%,67.5%,80.9%,44.3%
Cc1noc(C)c1-c1cc(O)cc(C(O)c2ccccc2)c1 (stereo not given),68.1%,65.5%,47.6%,47.2%,67.2%,25.6%,22.1%,55.4%,54.8%,37.1%
COc1cccc2c1C(=O)c1c(O)c3c(c(O)c1C2=O)C[C@@](O)(/C(C)=N/NC(=O)c1ccc(Cl)cc1)C[C@@H]3OC1CC(N)C(O)C(C)O1 (stereo not given in full),-39.7% (active),-39.4% (active),-35.3% (active),-17% (active),-21.8% (active),-6.16% (active),-70.1% (active),-32.8% (active),-6.44% (active),-81.4% (active)
COc1cc(-c2c3c(nc4c2c(C)nn4-c2ccccc2)-c2ccccc2C(=O)C3=O)cc(OC)c1OC,76.6%,99.7%,104%,107%,77.4%,83.7%,84.4%,80.6%,97.8%,69.7%
COc1ccc(C(=O)/C=C/c2cc3ccccc3[nH]c2=O)cc1,11.9%,64.5%,61.5%,29.7%,3.4% (active),34.6%,-31% (active),42.3%,33.5%,66.9%
CCOC(=O)c1c2c(n3ccc(NC(=O)CCN(CC)CC)cc13)C(=O)c1ncccc1C2=O,0.0285% (active),75.1%,73.4%,31.4%,-20.4% (active),82.1%,6.16% (active),36.2%,50.1%,54.1%
C#Cc1nc2ccccc2c(=O)[nH]1,29.9%,-58.8% (active),29.5%,-6.19% (active),11.1%,-45.8% (active),-71.9% (active),4.37% (active),-64.7% (active),-74.3% (active)
